Consider 40 compounds from ChEMBL document CHEMBL1157539, “Thousands of chemical starting points for antimalarial lead identification” (Nature, 2010).

The subject of the first assay is Plasmodium falciparum. The assay can be described thus: GSK_TCMDC: Inhibition of Plasmodium falciparum 3D7 in whole red blood cells, using parasite LDH activity as an index of growth. Test compounds present at 2uM. Type of assay: functional.
By Inhibition is commonly meant the share of the control response that was lost under treatment. A lower Inhibition goes with a weak effect. With `COc1ccc2nccc([C@@H](O)CN3CCC(NC(=O)c4ccc(-c5ccc(C#N)cc5)cc4)CC3)c2c1`, the Inhibition is given as 100%. Same read-out and setting: in the case of `CC(=O)OC[C@H]1O[C@@H](C#Cc2ccccc2)[C@H](OC(C)=O)[C@@H](OC(C)=O)[C@@H]1OC(C)=O` it was 95%; in that of `Cn1c(-c2ccccc2)cc2c3c(=O)cc(C(F)(F)F)[nH]c3ccc21`, 95%. As to `Cc1cc(N[C@@H](CC(C)C)C(=O)NCc2cccs2)nc(NCCc2cccs2)n1.O=C(O)C(F)(F)F`, the Inhibition was 92%.

The next assay deals with Plasmodium falciparum. The assay can be described thus: GSK_TCMDC: Inhibition of Plasmodium falciparum Dd2 in whole red blood cells, using parasite LDH activity as an index of growth. Test compounds present at 2uM. Type of assay: functional.
The compound `CO/C(=C\C=C\c1cc2cc(Cl)c(Cl)cc2[nH]1)C(=O)NCCCN1CCCC[C@@H]1C` returned an Inhibition of 83%. The same measure, in the same setting: in the case of `Cc1cccc2nc(-c3cccc(-c4cccc(NC(=O)c5ccc(C(N)=O)cc5)c4)c3)[nH]c12` it was 34%; in that of `CC(C)(C)CCN1CCC(NC(=O)c2ccc(-c3cccc(C(F)(F)F)c3)s2)CC1.O=C(O)C(F)(F)F`, 88%; in that of `O=C(/C=C/c1ccc(Cl)c(Cl)c1)N1CCC(CN2CCC(Cc3nc4ccccc4[nH]3)CC2)CC1`, 95%. Same read-out and setting: the result for `CN1CCC(NCc2ccc(-c3cccc(S(=O)(=O)NCC4CCCO4)c3)cc2)CC1.O=C(O)C(F)(F)F` (centres undefined) reads 0%; that for `CCNc1cc(C(=O)N[C@@H](Cc2ccccc2)[C@H](O)CNC(C)Cc2cccc(Cl)c2)cc(N2CCCCS2(=O)=O)c1.Cl` (some centres undefined), 77%; that for `O=[N+]([O-])c1cc(C(c2ccc(O)c([N+](=O)[O-])c2)C(Cl)(Cl)Cl)ccc1O`, 98%. The same measure, in the same setting: the result for `Cc1ccc(CNc2ccc3ncc(-c4cccc(C(=O)NCCN(C)C)c4)n3n2)c(C)c1` reads 78%; that for `Cc1nnc(-c2cccc(Nc3ccnc4cc(-c5nccs5)ccc34)c2)o1.Cl`, 89%; that for `O=C(O)C(F)(F)F.O=[N+]([O-])c1cccc(CNCC2CCN(CCc3ccccc3)CC2)c1`, 11%. `COc1ccc(CNCc2ccc(-c3ccc(-c4nc5cc(C(F)(F)F)ccc5[nH]4)cc3)cc2)cc1.O=C(O)C(F)(F)F`: the Inhibition stood at 99%.

In turn, `CC1(C)CNCc2cc(NC(=O)/C=C/c3ccc(Cl)cc3)ccc21.Cl` displayed an Inhibition of 26%. `CN1CCCN(Cc2ccc(-c3cccc(NC(=O)c4cccc(F)c4)c3)cc2)CC1.O=C(O)C(F)(F)F`: the Inhibition is given as 12%.

Turning to `CC(C)COc1ccc(Cl)cc1Nc1nc(-c2nc3ccccc3[nH]2)cs1.Cl`, the Inhibition worked out at 29%. Consider `CCC(O)c1ccc(Br)cc1NC(=O)c1cccc(Cl)c1` (centres undefined), for which the Inhibition worked out at 52%. Turning to `O=C(Nc1ccc(C(F)(F)F)cc1)NC1CCN(c2ccnc3cc(Cl)ccc23)C1.O=C(O)C(F)(F)F` (centres undefined), the Inhibition turned out to be 99%. Regarding `O=C(/C=C/c1ccc(Cl)cc1)NCCCCCN1CCCN(C(=O)Nc2cccc(Cl)c2)CC1`, the Inhibition turned out to be 10%. As for `CCCc1ccc(NC(=O)c2ccc(CN3CCCN(CC4CCCCC4)CC3)cc2)cc1.O=C(O)C(F)(F)F`, the Inhibition was 41%. The same measure, in the same setting: the result for `Cc1[nH]c(C)c(-c2ccc(OCc3ccc(F)cc3)nc2)c(=O)c1Br` reads 97%; that for `Cc1cc2c(NC(=O)NC3CCN(Cc4ccc(Cl)c(Cl)c4)CC3)cccc2cn1.Cl`, 41%; that for `COCCCNC(=O)[C@H]1CNCCN1C(=O)c1ccccc1.O=C(O)C(F)(F)F`, 95%. On to `CC(=O)c1cc(N2CCOCC2)ccc1N`, for which the Inhibition was 43%. Take `CC(C)CCN1CCC(Oc2ccc(NC(=O)c3ccccc3)cc2Cl)CC1.O=C(O)C(F)(F)F`: the Inhibition was determined as 88%. Same read-out and setting: the result for `O=C(NC1CCN(Cc2ccccc2)CC1)c1cccc(-c2nc3ccc(Cl)cc3[nH]2)c1` reads 0%; that for `Cc1cccc2nc(-c3cccc(-c4ccc(NC(=O)C5CC(=O)Nc6ccccc65)cc4)c3)[nH]c12` (centres undefined), 56%; that for `CC(C)COc1ccc(Cl)cc1Cc1nc(-c2nc3cccc(CN4CCN(C)CC4)c3[nH]2)cs1`, 30%.

For the compound `O=C(O)C(F)(F)F.O=S(=O)(Nc1ccc(-c2ccc(CN3CCCC3)cc2)cc1)c1cccc2cccnc12`, the Inhibition is 10%. The same measure, in the same setting: the result for `COc1ccc(-c2cccc(NC(=O)c3cccc(Cl)c3)c2)cc1CN1CCC(O)CC1.O=C(O)C(F)(F)F` reads 16%; that for `Cl.O=c1cc(NCCCNCc2csc(Br)c2Sc2ccc(Cl)cc2)[nH]c2ccccc12`, 83%; that for `Cc1ccc(Cn2c(N3CCC(C(=O)NCc4cccs4)CC3)nc3ccccc32)cc1`, 71%. For the compound `N=C(N)Nc1nc(CCCCCCCCc2csc(NC(=N)N)n2)cs1`, the Inhibition stood at 28%. On to `CN(C)c1ccc(CN2CCC(NC(=O)c3ccc(-c4cccc(Cl)c4)s3)CC2)cc1.O=C(O)C(F)(F)F`, for which the Inhibition worked out at 44%. Still for that read-out and setting: the result for `Cc1cccc(Cl)c1S(=O)(=O)N1CCCCC(c2ccc(C(F)(F)F)cc2)=N1` reads 100%; that for `CCCCCCCCN1CCCN(C(=O)c2cccc(NC(=O)Nc3ccc4ccccc4c3)c2)CC1.O=C(O)C(F)(F)F`, 39%; that for `COc1cccc2c1CCN(CCN1CCC(CNC(=O)c3ccc(-c4ccc(C#N)cc4)cc3)CC1)C2`, 98%.

Take `CC1(CCCCN2CCC(c3c[nH]c4cnccc34)CC2)C(=O)Nc2cccc(Cl)c21` (centres undefined): the Inhibition worked out at 0%. Same read-out and setting: in the case of `COc1ccc2nccc([C@@H](O)CN3CCC(NC(=O)c4ccc(-c5ccc(C#N)cc5)cc4)CC3)c2c1` it was 91%. `CC(=O)OC[C@H]1O[C@@H](C#Cc2ccccc2)[C@H](OC(C)=O)[C@@H](OC(C)=O)[C@@H]1OC(C)=O` yielded an Inhibition of 90%.

Regarding `Cn1c(-c2ccccc2)cc2c3c(=O)cc(C(F)(F)F)[nH]c3ccc21`, the Inhibition stood at 49%. In the case of `Cc1cc(N[C@@H](CC(C)C)C(=O)NCc2cccs2)nc(NCCc2cccs2)n1.O=C(O)C(F)(F)F`, the Inhibition came out at 13%.
